We go through 14 compounds from PubChem BioAssay.

Each structure is given as a SMILES string. Calls of active or inactive are those of the source.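 Rule for the calls, unless noted: active = compound raises GLP1 secretion from the human gut endocrine cells, with no numeric limit stated; inactive = the rest.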

Test [1] is described as follows: Wnt pathway potentiators raising nuclear beta-catenin – imaging, WNT3A-conditioned medium, mouse C2C12, NPC library, primary screen (AID 1117326; in the data active = nuclear beta-catenin stimulation mostly above about 4.2%, no sharp cut-off; inactive = mostly below about 10%; note: reference of the scale not given here). The note with it: stronger effect = higher value.
A short description of test [2]: stimulators of insulin release from INS-1E, primary screen, cell-based, 5 mM glucose, NPC library (AID 1117329;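 active = compound raises insulin release from rat beta cells at 5 mM glucose, no numeric limit stated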; note: reference of the scale not given here). The note with it: rat INS-1E insulin secretion, at 10 µM, stronger effect = higher value.
Test [3] can be described thus: growth inhibition of GSK3B-pretreated HCT116 cells – cell-based, CellTiter-Glo, 0.2 to 20 µM (AID 1117336;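 active = compounds lowering colon cancer cell viability after pretreatment blocking the GSK3B kinase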). The note with it: HCT116 viability after GSK3B inhibitor, at 20 µM, stronger effect = higher value. In general terms: ATP-based viability assays read luminescence as a measure of living cells.
The nature of test [4]: inhibition of endothelial tube formation, primary screen, imaging, VEGF stimulated, CD31 staining, tube area, NPC library (AID 1117340;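 active = compound that reduces growth-factor-driven endothelial tube area in a mixed cell culture, no cutoff stated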). The note with it: VEGF-stimulated ADSC/ECFC co-culture, at 10 µM, stronger effect = higher value.
Test [5] in a line: GLP1 release stimulators, primary, NCI-H716, NPC library (AID 1117341). Note: reference of the scale not given here. The note with it: NCI-H716 cells, at 10 µM, stronger effect = higher value.
The nature of test [6]: HCT116 colon cancer cell growth inhibition, primary screen, CellTiter-Glo luminescence, NPC library (AID 1117342;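 active = compounds that lower survival of HCT116 colon cancer cells in the luminescence readout, no numeric limit stated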). The note with it: at 20 µM (top of the series).
A short description of test [7]: reduced SW480 viability measured with CellTiter-Glo, NPC library, primary (AID 1117343;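 active = compounds that lower viability of the colon cancer cells in the luminescence readout, with no numeric limit stated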). The note with it: CellTiter-Glo luminescence; at 20 µM (top of the series).
Test [8] can be described thus: NPC library primary testing for decreased DLD-1 cell viability via CellTiter-Glo (AID 1117346;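 active = compounds that lower survival of DLD-1 colon cancer cells in the luminescence readout, no cutoff given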). The note with it: DLD-1 viability, CellTiter-Glo luminescence; at 20 µM (top of the series).

As for `CC(Cc1ccccc1)NC=O` (stereo unspecified), the nuclear beta-catenin stimulation in test [1] (at 10 µM) is -2.3% (inactive); in test [1] (stimulation, at 2 µM) it was -0.1%. Besides, the insulin secretion stimulation in test [2] is 1.5% (inactive). For the same compound, in test [3], the viability decrease is -5.7% (inactive). The tube area decrease in test [4] was 1.3% (inactive). In test [5], the GLP1 secretion stimulation was -5.4% (inactive). Besides, the inhibition of viability in test [6] was 8.8% (inactive). Moreover, the results for the viability decrease (inhibition) in test [7] and in test [8] were 16.7% (inactive) and -4.6% (inactive), respectively.
`COP(=S)(OC)SCN1C(=O)c2ccccc2C1=O`: the nuclear beta-catenin stimulation in test [1] (at 10 µM) was 0.4% (inactive); in test [1] (stimulation, at 2 µM), 1.1%. Also, the insulin secretion stimulation in test [2] is -0.9% (inactive). Moreover, the viability decrease in test [3] was -8.95% (inactive). Moreover, the tube area decrease in test [4] was 1.5% (inactive). Also, the GLP1 secretion stimulation in test [5] was 0% (inactive). Also, the inhibition of viability in test [6] is -8.5% (inactive). Further, the viability decrease (inhibition) in test [7] is 6.9% (inactive); in test [8], 24.4% (inactive).
As for `CCN1CCCC1CNC(=O)C(O)(c1ccccc1)c1ccccc1` (stereo unspecified), the nuclear beta-catenin stimulation was 1.8% (inactive) in test [1] (at 10 µM) and 1.9% in test [1] (stimulation, at 2 µM). For the same compound, the insulin secretion stimulation in test [2] is 8.1% (inactive). Moreover, in test [3], the viability decrease is -4.1% (inactive). In addition, the tube area decrease in test [4] is -2.9% (inactive). Besides, the GLP1 secretion stimulation in test [5] was -0.1% (inactive). Also, in test [6], the inhibition of viability was 10.9% (inactive). The results for the viability decrease (inhibition) in test [7] and in test [8] were 24.2% (inactive) and -4.5% (active), respectively.
For the compound `CC(C)(C)NCC(O)c1cc(Cl)c(N)c(C(F)(F)F)c1` (stereo unspecified), the nuclear beta-catenin stimulation was 0.4% (inactive) in test [1] (at 10 µM) and 1% in test [1] (stimulation, at 2 µM). Besides, the insulin secretion stimulation in test [2] was -1.6% (inactive). For the same compound, the viability decrease in test [3] was -16.8% (inactive). Further, the tube area decrease in test [4] is -0.3% (inactive). The GLP1 secretion stimulation in test [5] was -2.3% (inactive). Also, the inhibition of viability in test [6] was 10.6% (inactive). For the same compound, the viability decrease (inhibition) is 5.9% (inactive) in test [7] and -1.7% (inactive) in test [8].
With `COP(=S)(OC)Oc1ccc(S(=O)(=O)N(C)C)cc1`, the nuclear beta-catenin stimulation in test [1] (at 10 µM) was -1.9% (inactive); in test [1] (stimulation, at 2 µM), -0.5%. The insulin secretion stimulation in test [2] is 0.3% (inactive). Besides, in test [3], the viability decrease was -11.8% (inactive). In addition, the tube area decrease in test [4] is -6.5% (inactive). Moreover, in test [5], the GLP1 secretion stimulation was -1.2% (inactive). The inhibition of viability in test [6] was 4.9% (inactive). The viability decrease (inhibition) was 6.4% (inactive) in test [7] and 0% (inactive) in test [8].
As for `CCO[C@H]1O[C@@H]2OC3(C)CC[C@H]4[C@H](C)CC[C@@H]([C@H]1C)[C@@]24OO3`, the nuclear beta-catenin stimulation was 6.9% (inactive) in test [1] (at 10 µM) and 25.2% in test [1] (stimulation, at 2 µM). Moreover, in test [2], the insulin secretion stimulation was 2.6% (inactive). Moreover, in test [3], the viability decrease is 50.5% (active). Moreover, in test [4], the tube area decrease was 34.8% (inactive). The GLP1 secretion stimulation in test [5] is 6.1% (inactive). In test [6], the inhibition of viability is 34.8% (inactive). In addition, the viability decrease (inhibition) was 37.5% (inactive) in test [7] and 37.1% (inactive) in test [8].
As for `COP(=S)(OC)Oc1ccc(S(N)(=O)=O)cc1`, the nuclear beta-catenin stimulation in test [1] (at 10 µM) was 0.4% (inactive); in test [1] (stimulation, at 2 µM), 1.1%. Further, the insulin secretion stimulation in test [2] was -1.7% (inactive). The viability decrease in test [3] was -4.35% (inactive). Moreover, in test [4], the tube area decrease is -30.3% (inactive). For the same compound, the GLP1 secretion stimulation in test [5] was 1.6% (inactive). Besides, in test [6], the inhibition of viability is -18.1% (inactive). Also, the viability decrease (inhibition) is 4.3% (inactive) in test [7] and -0.7% (inactive) in test [8].
Regarding `Cc1c(Cl)c(=O)oc2cc(OP(=O)(OCCCl)OCCCl)ccc12`, the nuclear beta-catenin stimulation in test [1] (at 10 µM) was 0.5% (inactive); in test [1] (stimulation, at 2 µM), 0%. Also, the insulin secretion stimulation in test [2] is 4.8% (inactive). Besides, the viability decrease in test [3] is 12.2% (inactive). Besides, in test [4], the tube area decrease is 14.4% (inactive). The GLP1 secretion stimulation in test [5] was -2.3% (inactive). The inhibition of viability in test [6] is 35.4% (inactive). Also, the figures for the viability decrease (inhibition) in test [7] and in test [8] were 29.5% (inactive) and 0.8% (inactive), respectively.
On to `C[C@]12C[C@@H]3S[C@H]3C[C@@H]1CC[C@H]1[C@H]3CC[C@@H](O)[C@@]3(C)CC[C@@H]12`, for which the nuclear beta-catenin stimulation in test [1] (at 10 µM) is -1% (inactive); in test [1] (stimulation, at 2 µM), -0.5%. In addition, in test [2], the insulin secretion stimulation was 2.4% (inactive). Moreover, in test [3], the viability decrease is -16.6% (inactive). The tube area decrease in test [4] is 10.4% (inactive). Further, the GLP1 secretion stimulation in test [5] is -4.2% (inactive). Further, the inhibition of viability in test [6] is 18.8% (inactive). For the same compound, the viability decrease (inhibition) in test [7] was 17.2% (inactive); in test [8] it was -13.3% (inactive).
For the compound `C[C@]12CCC(=O)C=C1C=C[C@@H]1[C@H]2CC[C@@]2(C)[C@@H]1CC[C@@]2(O)CCC(=O)O`, the nuclear beta-catenin stimulation in test [1] (at 10 µM) is -1.1% (inactive); in test [1] (stimulation, at 2 µM) it was 0%. In addition, the insulin secretion stimulation in test [2] is -2.4% (inactive). Moreover, in test [3], the viability decrease is -15.4% (inactive). The tube area decrease in test [4] is 2% (inactive). For the same compound, the GLP1 secretion stimulation in test [5] was 0.9% (inactive). Further, the inhibition of viability in test [6] is 3.7% (inactive). For the same compound, the viability decrease (inhibition) was -2% (inactive) in test [7] and -7.2% (inactive) in test [8].
`CCN(CC)Cc1nccn1-c1ccc([N+](=O)[O-])cc1C(=O)c1ccccc1Cl`: the nuclear beta-catenin stimulation in test [1] (at 10 µM) is -1.2% (inactive); in test [1] (stimulation, at 2 µM), -0.2%. In addition, the insulin secretion stimulation in test [2] is 7.4% (inactive). Also, in test [3], the viability decrease was -3% (inactive). Besides, the tube area decrease in test [4] was 2.7% (inactive). In test [5], the GLP1 secretion stimulation is -0.3% (inactive). The inhibition of viability in test [6] was 28.5% (inactive). Besides, the viability decrease (inhibition) is 39.7% (inactive) in test [7] and 0% (inactive) in test [8].
Take `C[C@@]12CCCCC[C@@H](Cc3ccc(O)cc31)[C@H]2N`: the nuclear beta-catenin stimulation in test [1] (at 10 µM) is -0.5% (inactive); in test [1] (stimulation, at 2 µM), 0.1%. For the same compound, the insulin secretion stimulation in test [2] is 11.2% (inactive). In test [3], the viability decrease is -4.1% (inactive). Moreover, the tube area decrease in test [4] was 8.5% (inactive). Besides, the GLP1 secretion stimulation in test [5] was -2.3% (inactive). The inhibition of viability in test [6] is 13.4% (inactive). In addition, the viability decrease (inhibition) in test [7] was 6.4% (inactive); in test [8] it was -12.5% (inactive).
Regarding `CCCCNC(C)(C)[P+](=O)O`, the nuclear beta-catenin stimulation in test [1] (at 10 µM) was -0.8% (inactive); in test [1] (stimulation, at 2 µM), -0.8%. The insulin secretion stimulation in test [2] is -2.5% (inactive). The viability decrease in test [3] was -0.6% (inactive). In addition, the tube area decrease in test [4] is -26.4% (inactive). Moreover, the GLP1 secretion stimulation in test [5] was -3.9% (inactive). The inhibition of viability in test [6] is -4.7% (inactive). For the same compound, the viability decrease (inhibition) in test [7] was 1.4% (inactive); in test [8], -4.2% (inactive).
For the compound `CCN(CCO)CCn1c(Cc2ccccc2)nc2c1c(=O)n(C)c(=O)n2C`, the nuclear beta-catenin stimulation in test [1] (at 10 µM) is -2% (inactive); in test [1] (stimulation, at 2 µM), 0%. In addition, in test [2], the insulin secretion stimulation was 3% (inactive). In addition, in test [3], the viability decrease is -6% (inactive). Besides, the tube area decrease in test [4] is 4.3% (inactive). In addition, the GLP1 secretion stimulation in test [5] was -5.3% (inactive). The inhibition of viability in test [6] is 6.4% (inactive). The viability decrease (inhibition) in test [7] was 15.1% (inactive); in test [8] it was 4.2% (inactive).
